In the library only some 19% were active in any assay of this set; here they are far more common.
IL-1B inflam inh: blocks inflammasome-driven IL-1 beta release. THP-1 LPS/ATP IL-1B secretion, AlphaLISA, 16 h; hits give low values. activity change, % at 57.5 µM. 4.7% of 360,000 active; in the data active means activity change below about -50%; inconclusive means mostly about -30% to -49%
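THP-1 cells pretreated 1 hr with compounds (up to 57.5 uM final), then stimulated with LPS (250 ng/mL final) plus ATP (1.25 mM final); secreted IL-1B measured by AlphaLISA after 16 hr, decreased signal indicating inhibition.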
DT40 TDP1 no CPT: qHTS for Inhibitors of human tyrosyl-DNA phosphodiesterase 1 (TDP1): qHTS in cells in absence of CPT; DT40 Tdp1-/- hTDP1 cells, no CPT, ATP luminescence, 48 h; Potency, µM (doses to about 46.2 µM), for inactives: at the top dose activity change, negative = growth inhibition, hits mostly inhibitors; 15% of 420,000 active; AID 686978, 2013; further: potency means the concentration at half of the fitted maximal effect; nearly all actives have a fitted effect of over 55% in size
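No-CPT arm: Tdp1-/-;hTDP1 DT40 cells (400/well) plus compounds, incubated ≥48 hr at 37 °C. Readout CellTiter-Glo luminescence.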
DT40 TDP1 CPT: growth inhibition of DT40 Tdp1-/-;hTDP1 cells with camptothecin (screen for TDP1 inhibitors); chicken DT40 Tdp1-/-;hTDP1 cells + 20 nM CPT, ATP luminescence, 48 h; Potency, µM (highest dose often 46.2 µM), for the others: at the highest dose activity change, negative = growth inhibition, usual class: inhibitors; 12% of 420,000 active; further: potency means the concentration at half of the fitted maximal effect; nearly all actives have a fitted effect of over 55% in size
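Cell growth measured by CellTiter-Glo luminescence after a minimum 48 h, 37 C compound exposure with 20 nM CPT in Tdp1-knockout DT40 cells stably expressing hTDP1, seeded 400/well; qHTS titration format.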
HT1080 IDH1KD tx: kills HT-1080 cells with IDH1 knockdown; HT-1080 IDH1 knockdown viability, ATP luminescence, 48 h; Potency, µM (titrated, usually from 46.1 µM), for inactives: at the highest dose activity, negative = toxicity, actives largely listed as cytotoxic; 2% of 360,000 active;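 further: potency means the concentration at half of the fitted maximal effect; 0% = DMSO wells and -100% = cell-free medium wells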
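Assay cells: HT-1080 with IDH1 knockdown, 750 per well, RPMI/5% FBS. Exposure: 48 h at 37 °C following 2 h pre-incubation. Read: CellTiter-Glo luminescence; fitted concentration-response, curve class assigned.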
HT1080-NT tox: kills 2HG-producing HT-1080-NT fibrosarcoma cells. HT-1080-NT fibrosarcoma viability, CellTiter-Glo ATP luminescence, 48 h. Potency, µM (highest dose often 46.1 µM), without a hit: at the top dose activity, negative = less viability, actives largely listed as cytotoxic. 1.6% of 360,000 active;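 further: NT is the 2HG producing partner of a matched IDH1 knockdown line; potency means the concentration at half of the fitted maximal effect; 0% = DMSO-treated cells and -100% = media-only wells without cells; nearly all actives have a fitted effect of over 55% in size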
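Fibrosarcoma NT cells, 750 per well in 5% FBS RPMI, were exposed to compound for 48 hours. Viability: CellTiter-Glo luminescence.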
* = called active by the depositor; [ ] = dose if it differs, or a comment. Unless noted, the call rests on the fitted dose curve; in most records, active means well fitted curve in the direction sought with a large enough effect; inconclusive means small, poorly fitted or top-dose-only effect, or another doubt; inactive means no such curve, though single readings can be large; an effect the other way counts as inactive or inconclusive. Unless noted, on the % scale 0 is the no-effect control and ±100 the full control effect.

For CCOCCCNC(=S)N(CCN(C)C)Cc1cc2cc3c(cc2[nH]c1=O)OCCO3 the results were IL-1B inflam inh 5, DT40 TDP1 no CPT inconclusive, DT40 TDP1 CPT -23%, HT1080 IDH1KD tx 2% and HT1080-NT tox 9%.
Screening C=CS(=O)(=O)c1sc(Cl)c(N2CCOCC2)c1[N+](=O)[O-] returned IL-1B inflam inh -112*, DT40 TDP1 no CPT 2.9µM*, DT40 TDP1 CPT 1.6µM*, HT1080 IDH1KD tx 10µM* and HT1080-NT tox inconclusive.
Screening COc1ccc(CN(Cc2cccn2C)S(=O)(=O)c2cccc(C(F)(F)F)c2)cc1 returned IL-1B inflam inh 4, DT40 TDP1 no CPT inconclusive, DT40 TDP1 CPT 18µM*, HT1080 IDH1KD tx -1% and HT1080-NT tox -3%.
CC(=O)Nc1cccc(C(=O)/C=C/c2ccco2)c1 was read as IL-1B inflam inh -71*, DT40 TDP1 no CPT inconclusive, DT40 TDP1 CPT inconclusive, HT1080 IDH1KD tx 1% and HT1080-NT tox 12%.
`O=C(Nc1ccc(S(=O)(=O)N2CCOCC2)cc1)c1ccc(Cl)c([N+](=O)[O-])c1` gave IL-1B inflam inh -96*, DT40 TDP1 no CPT 13µM*, DT40 TDP1 CPT 13µM*, HT1080 IDH1KD tx -33% and HT1080-NT tox inconclusive.
Cc1ccc(C)c(N2CCN(C(=O)c3ccc4c(c3)N(Cc3ccc(F)cc3)C(=O)c3ccccc3S4=O)CC2)c1 (configuration not stated) was read as DT40 TDP1 no CPT 10µM* and DT40 TDP1 CPT 18µM*.
For COC(=O)c1ccc(NC(=S)NCCc2cccc(C)c2)cc1 the results were IL-1B inflam inh 181, DT40 TDP1 no CPT inconclusive, DT40 TDP1 CPT inconclusive, HT1080 IDH1KD tx 0% and HT1080-NT tox 9%.
`Cc1ccc(F)cc1NC(=O)CSCc1nc2sc(C)c(C)c2c(=O)[nH]1` gave IL-1B inflam inh -6, DT40 TDP1 no CPT inconclusive, DT40 TDP1 CPT inconclusive, HT1080 IDH1KD tx 1% and HT1080-NT tox -1%.
`COc1ccc(NC(=O)C2CCN(S(=O)(=O)c3ccc(N4CCCC4=O)cc3)CC2)c(OC)c1` gave IL-1B inflam inh 18, DT40 TDP1 no CPT -2%, DT40 TDP1 CPT inconclusive, HT1080 IDH1KD tx 9% and HT1080-NT tox 10%.
Screening CN(C)/C=C(\c1cnc(Cl)s1)S(=O)(=O)c1ccccc1 returned IL-1B inflam inh 0, DT40 TDP1 no CPT -16%, DT40 TDP1 CPT -2%, HT1080 IDH1KD tx -4% and HT1080-NT tox 11%.
For CCc1cc2cc(C(=O)N3CCN(Cc4ccccc4)CC3)sc2s1 the results were IL-1B inflam inh -85*, DT40 TDP1 no CPT inconclusive, DT40 TDP1 CPT inconclusive, HT1080 IDH1KD tx 2% and HT1080-NT tox 3%.
COCC(=O)NCCSc1c(C)[nH]c2ccccc12 was read as IL-1B inflam inh -4, DT40 TDP1 no CPT 8%, DT40 TDP1 CPT 2%, HT1080 IDH1KD tx 4% and HT1080-NT tox 18%.
`N[C@@H](Cc1ccccc1)C(=O)O` gave DT40 TDP1 no CPT -8% and DT40 TDP1 CPT -2%.
`Cc1ccc2c(C)nc(Nc3nc(CSc4nc5ccccc5[nH]4)cc(=O)[nH]3)nc2c1` gave IL-1B inflam inh -86*, DT40 TDP1 no CPT 12µM*, DT40 TDP1 CPT 12µM*, HT1080 IDH1KD tx 11µM* and HT1080-NT tox 18µM*.
Screening CCOC(=O)CN(C(=O)CSc1nnc2c(n1)[nH]c1ccc(F)cc12)c1ccccc1 returned IL-1B inflam inh inconclusive, DT40 TDP1 no CPT inconclusive, DT40 TDP1 CPT 21µM*, HT1080 IDH1KD tx -18% and HT1080-NT tox -12%.
For CCOC(=O)NC(Nc1ccc(OC)cc1)(C(F)(F)F)C(F)(F)F the results were IL-1B inflam inh 14, DT40 TDP1 no CPT 2%, DT40 TDP1 CPT -6%, HT1080 IDH1KD tx -4% and HT1080-NT tox inconclusive.
For COC(=O)c1ccc(NC(=O)c2cccc(N3C(=O)C4C5C=CC(C6CC56)C4C3=O)c2)cc1 (configuration not stated) the results were IL-1B inflam inh inactive, DT40 TDP1 no CPT 7.3µM*, DT40 TDP1 CPT 8.2µM*, HT1080 IDH1KD tx -1% and HT1080-NT tox -2%.
Screening COc1cccc(NC(=O)c2sc3nc(C)c(C(=O)Nc4ccc(C)cc4C)c(-c4ccc(C)o4)c3c2N)c1 returned DT40 TDP1 no CPT 6.5µM* and DT40 TDP1 CPT 10µM*.
CCOc1ccc(CNC(=O)c2ccc3c(c2)nc2n3CCOC2)cc1OC was read as DT40 TDP1 no CPT -11% and DT40 TDP1 CPT 4%.
For Cc1ccc(-n2c(=O)c3oc4ccccc4c3n(Cc3cccc(F)c3)c2=O)cc1C the results were DT40 TDP1 no CPT inconclusive and DT40 TDP1 CPT 26µM*.
Screening CCCNC(=O)C1CCC(Cn2c(=O)c3sccc3n(Cc3ccccc3C)c2=O)CC1 (configuration not stated) returned DT40 TDP1 no CPT -23% and DT40 TDP1 CPT -13%.
`Cc1[nH]c2ccccc2c1C(=O)CSc1nc2ncc(Cl)cc2[nH]1` gave IL-1B inflam inh 30, DT40 TDP1 no CPT inconclusive, DT40 TDP1 CPT 13µM*, HT1080 IDH1KD tx inconclusive and HT1080-NT tox -12%.
Screening O=C1CCCc2ccccc2N1Cc1ccccc1 returned IL-1B inflam inh 24, DT40 TDP1 no CPT 12µM*, DT40 TDP1 CPT 13µM*, HT1080 IDH1KD tx 8% and HT1080-NT tox 11%.
For O=C(Nc1ccn(CCCNC2CCN(Cc3ccccc3)CC2)c(=O)n1)OCc1ccccc1 the results were IL-1B inflam inh -18, DT40 TDP1 no CPT 18µM*, DT40 TDP1 CPT inconclusive, HT1080 IDH1KD tx inconclusive and HT1080-NT tox inconclusive.
For Cc1cc(SCC#N)n2nc(C)c(-c3ccc(Cl)cc3)c2n1 the results were IL-1B inflam inh -2, DT40 TDP1 no CPT -16%, DT40 TDP1 CPT -9%, HT1080 IDH1KD tx 8.9µM* and HT1080-NT tox inconclusive.
